# Measurements from the supplement of paper PMC10849652.
# Targets with a hit are over-represented here; the source holds about 8,800 in all. About 0.5% of all pairs of compound and target were hits. Values without a mark were called inactive.
# Assays:
# Assay in all cases: log2 fold change, soluble protein after heating vs DMSO (PISA); higher = thermal stabilisation; K562 lysate, 10 uM; active = over 0.2 and 3.5 SD of the protein, either way, in both replicates (recomputed)
# [1] = compound: C=CC(=O)N1CCC[C@@H](n2nc(-c3ccc(Oc4ccccc4)cc3)c3c(N)ncnc32)C1 [ibrutinib]
# Summary of the method: (§1)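 Following dounce homogenisation of K562 pellets in PBS pH 7.4 with 1 mM MgCl2, crude extract at 1 mg/mL protein was incubated for 30 min with 10 μM compound. Aliquots were then heated for 3 min over 48°C-58°C and pooled, NP-40 was added to 0.5% at 4°C, and soluble protein was recovered as the supernatant at 21,000xg for 90 min. Channel-sum-equalised TMTpro 16plex LC-MS/MS quantified this protein. Each value, from duplicates, is a log-two fold change in thermal stability relative to solvent controls.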
# [2] = compound: CC(=O)c1cnc2ccc(-c3cc(Cl)c(O)c(Cl)c3)nc2c1N[C@H]1CC[C@H](CN(C)C)CC1
# Summary of the method: as §1
# [3] = compound: CC(C)(C)Cn1c(N)nc2ccc(-c3[nH]c(C(C)(C)C)nc3-c3ccc(F)cc3)nc21 [ralimetinib]
# Summary of the method: as §1
# [4] = compound: CC(C)(O)CC(=O)NCCn1ccc2ncnc(Nc3ccc(Oc4cccc(C(F)(F)F)c4)c(Cl)c3)c21
# Summary of the method: as §1
# [5] = compound: CC(C)C1=C2N=C(C=C(N2N=C1)NCC3=CC=CC=C3)NCCCCCCN
# Summary of the method: as §1
# [6] = compound: CC1=C(C(CC(=O)N1)C2=CC=C(C=C2)C(F)(F)F)C(=O)NC3=C(C=C4C(=C3)C=NN4)F
# Summary of the method: as §1
# [7] = compound: CC1=C(C2=C(C=C1)C(=O)C3=CC=CC=C3N2CCCN)C
# Summary of the method: as §1
# [8] = compound: CC1=C(C=C(C=C1)NC(=O)C2=CC(=CC=C2)C(C)(C)C#N)NC3=CC4=C(C=C3)N=CN(C4=O)C
# Summary of the method: as §1
# [9] = compound: CC1=C(C=C(C=C1)NC(=O)C2=CC(=CC=C2)N(C)C)NC(=O)C3=CC=C(C=C3)O
# Summary of the method: as §1
# [10] = compound: CC1=CC=C(C=C1)SC2=C3C=C(SC3=CN=C2)C(=O)N
# Summary of the method: as §1
# [11] = compound: CCCS(=O)(=O)Nc1ccc(F)c(C(=O)c2c[nH]c3ncc(-c4ccc(Cl)cc4)cc23)c1F [vemurafenib]
# Summary of the method: as §1
# [12] = compound: CCCS(=O)(=O)Nc1ccc(F)c(C(=O)c2c[nH]c3ncc(Cl)cc23)c1F
# Summary of the method: as §1
# [13] = compound: CCN(CCCOc1ccc2c(Nc3cc(CC(=O)Nc4cccc(F)c4)[nH]n3)ncnc2c1)CCOP(=O)(O)O [barasertib]
# Summary of the method: as §1
# [14] = compound: CC[C@@H]1C(=O)N(C)c2cnc(Nc3ccc(C(=O)NC4CCN(C)CC4)cc3OC)nc2N1C1CCCC1
# Summary of the method: as §1
# [15] = compound: CC[C@@H]1C(=O)N(C)c2cnc(Nc3ccc(C(=O)N[C@H]4CC[C@H](N5CCN(CC6CC6)CC5)CC4)cc3OC)nc2N1C(C)C [volasertib]
# Summary of the method: as §1
# [16] = compound: CCn1c(C(=O)N(C2CC2)C2CC2)cc2c3c(ncn3C)c(Nc3cc(C)n(C)n3)nc21
# Summary of the method: as §1
# [17] = compound: CCn1cc(-c2ccnc3[nH]c(-c4cccc(CN(C)C)c4)cc23)c(-c2ccc(NC(=O)N(C)C)cc2)n1
# Summary of the method: as §1
# [18] = compound: CN1CCC(CNc2ccc3ncc(-c4cccc(OC(F)(F)F)c4)n3n2)CC1
# Summary of the method: as §1
# [19] = compound: CN1CCN(CCOc2cc(OC3CCOCC3)c3c(Nc4c(Cl)ccc5c4OCO5)ncnc3c2)CC1 [saracatinib]
# Summary of the method: as §1
# [20] = compound: CN1CCN(c2nc(C3=C(c4c[nH]c5ccccc45)C(=O)NC3=O)c3ccccc3n2)CC1 [sotrastaurin]
# Summary of the method: as §1
# UniProt Q8NFV4, sequence (Q8NFV4 whole entry, looked up): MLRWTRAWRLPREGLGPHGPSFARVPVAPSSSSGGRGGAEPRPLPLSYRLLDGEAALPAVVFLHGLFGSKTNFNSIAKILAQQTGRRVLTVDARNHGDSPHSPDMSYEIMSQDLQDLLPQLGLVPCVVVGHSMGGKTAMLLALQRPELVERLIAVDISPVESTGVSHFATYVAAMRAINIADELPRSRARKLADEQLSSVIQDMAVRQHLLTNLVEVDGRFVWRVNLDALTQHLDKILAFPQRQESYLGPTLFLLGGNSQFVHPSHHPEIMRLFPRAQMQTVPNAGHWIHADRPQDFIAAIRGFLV
# UniProt Q9Y6B7, sequence (Q9Y6B7 whole entry, looked up): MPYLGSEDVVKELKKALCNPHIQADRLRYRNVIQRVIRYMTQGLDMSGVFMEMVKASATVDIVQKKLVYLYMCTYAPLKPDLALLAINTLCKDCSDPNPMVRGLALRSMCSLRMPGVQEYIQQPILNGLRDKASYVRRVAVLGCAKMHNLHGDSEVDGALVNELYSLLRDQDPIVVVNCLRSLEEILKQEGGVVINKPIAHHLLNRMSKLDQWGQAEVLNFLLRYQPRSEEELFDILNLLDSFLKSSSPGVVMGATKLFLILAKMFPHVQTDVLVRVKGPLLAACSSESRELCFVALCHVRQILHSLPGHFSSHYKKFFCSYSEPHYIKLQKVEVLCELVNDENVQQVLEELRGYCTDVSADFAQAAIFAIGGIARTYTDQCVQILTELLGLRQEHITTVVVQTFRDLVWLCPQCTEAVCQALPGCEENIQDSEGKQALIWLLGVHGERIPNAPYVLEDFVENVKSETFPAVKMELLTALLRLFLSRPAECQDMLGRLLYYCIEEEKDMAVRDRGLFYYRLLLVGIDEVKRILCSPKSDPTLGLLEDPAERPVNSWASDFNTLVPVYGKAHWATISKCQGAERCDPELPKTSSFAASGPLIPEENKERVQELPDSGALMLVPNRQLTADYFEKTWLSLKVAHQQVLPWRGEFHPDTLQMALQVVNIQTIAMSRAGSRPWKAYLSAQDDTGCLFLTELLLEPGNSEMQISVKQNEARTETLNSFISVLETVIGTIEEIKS
# UniProt Q13155, sequence (Q13155 whole entry, looked up): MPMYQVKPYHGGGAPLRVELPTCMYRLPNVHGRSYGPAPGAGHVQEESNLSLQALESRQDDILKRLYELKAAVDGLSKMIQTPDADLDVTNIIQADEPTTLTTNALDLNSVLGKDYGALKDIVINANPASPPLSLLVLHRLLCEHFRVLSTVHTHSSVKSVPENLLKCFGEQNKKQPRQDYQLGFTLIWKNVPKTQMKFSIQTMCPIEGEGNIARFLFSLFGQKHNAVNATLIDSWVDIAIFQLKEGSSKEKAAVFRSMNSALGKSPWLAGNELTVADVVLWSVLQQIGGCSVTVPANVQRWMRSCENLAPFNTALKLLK
# UniProt P05091, sequence (P05091 whole entry, looked up): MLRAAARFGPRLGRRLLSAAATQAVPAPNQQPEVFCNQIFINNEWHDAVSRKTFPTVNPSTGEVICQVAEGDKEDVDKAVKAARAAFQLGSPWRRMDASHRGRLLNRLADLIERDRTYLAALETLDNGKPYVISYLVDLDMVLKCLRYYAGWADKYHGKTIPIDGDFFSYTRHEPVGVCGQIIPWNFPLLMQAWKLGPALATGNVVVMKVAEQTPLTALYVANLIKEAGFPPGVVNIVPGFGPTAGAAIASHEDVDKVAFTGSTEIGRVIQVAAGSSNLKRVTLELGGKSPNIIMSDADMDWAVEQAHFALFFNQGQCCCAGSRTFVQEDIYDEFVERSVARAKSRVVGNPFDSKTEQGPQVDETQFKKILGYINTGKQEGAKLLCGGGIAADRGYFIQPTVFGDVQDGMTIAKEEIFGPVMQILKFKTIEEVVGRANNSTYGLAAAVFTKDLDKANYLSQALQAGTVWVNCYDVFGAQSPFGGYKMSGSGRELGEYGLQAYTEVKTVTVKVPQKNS
# UniProt Q9BRQ8, sequence (Q9BRQ8 whole entry, looked up): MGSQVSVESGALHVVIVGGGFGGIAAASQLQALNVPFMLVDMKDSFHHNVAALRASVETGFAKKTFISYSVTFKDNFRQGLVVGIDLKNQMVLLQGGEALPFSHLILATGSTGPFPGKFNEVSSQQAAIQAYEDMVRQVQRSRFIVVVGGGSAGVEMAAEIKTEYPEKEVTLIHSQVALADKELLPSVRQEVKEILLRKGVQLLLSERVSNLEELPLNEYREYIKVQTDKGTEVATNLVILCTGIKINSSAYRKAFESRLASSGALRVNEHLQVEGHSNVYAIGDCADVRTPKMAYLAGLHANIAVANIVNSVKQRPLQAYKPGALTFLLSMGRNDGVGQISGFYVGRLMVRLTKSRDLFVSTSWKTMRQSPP
# UniProt P16219, sequence (P16219 whole entry, looked up): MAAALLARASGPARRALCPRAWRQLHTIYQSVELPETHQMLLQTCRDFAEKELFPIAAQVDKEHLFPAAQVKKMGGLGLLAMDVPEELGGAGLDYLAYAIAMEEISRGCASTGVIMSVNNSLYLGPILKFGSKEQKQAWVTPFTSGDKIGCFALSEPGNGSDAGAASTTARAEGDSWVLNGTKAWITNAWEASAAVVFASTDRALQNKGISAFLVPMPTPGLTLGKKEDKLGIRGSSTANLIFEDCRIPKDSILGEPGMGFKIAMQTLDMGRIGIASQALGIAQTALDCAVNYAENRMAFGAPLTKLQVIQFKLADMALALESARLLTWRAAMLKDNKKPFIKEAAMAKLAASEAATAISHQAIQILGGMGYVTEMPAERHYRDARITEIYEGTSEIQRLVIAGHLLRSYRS
# UniProt P42330, sequence (P42330 whole entry, looked up): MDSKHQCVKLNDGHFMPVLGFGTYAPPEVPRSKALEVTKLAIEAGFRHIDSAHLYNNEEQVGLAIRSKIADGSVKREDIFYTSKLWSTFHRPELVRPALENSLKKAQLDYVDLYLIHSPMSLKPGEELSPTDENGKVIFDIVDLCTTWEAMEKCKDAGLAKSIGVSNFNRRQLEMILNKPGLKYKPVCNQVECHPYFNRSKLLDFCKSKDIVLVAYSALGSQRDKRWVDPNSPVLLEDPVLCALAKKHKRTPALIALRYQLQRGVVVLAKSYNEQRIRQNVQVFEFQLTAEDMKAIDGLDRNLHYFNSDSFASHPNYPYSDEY
Target,log2 fold change [1],log2 fold change [2],log2 fold change [3],log2 fold change [4],log2 fold change [5],log2 fold change [6],log2 fold change [7],log2 fold change [8],log2 fold change [9],log2 fold change [10],log2 fold change [11],log2 fold change [12],log2 fold change [13],log2 fold change [14],log2 fold change [15],log2 fold change [16],log2 fold change [17],log2 fold change [18],log2 fold change [19],log2 fold change [20]
ABHD11 (UniProt Q8NFV4),-0.012,0.057,-0.04,-0.048,-0.2,0.018,-0.241,-0.013,0,-0.017,0.062,-0.051,0.093,-0.029,-0.082,0.028,-0.109,0.024,-0.026,-0.016
ALDH2 (UniProt P05091),-0.001,0.081,0.002,-0.012,0.199,-0.013,0.014,-0.081,0,0.01,-0.083,0.011,-0.012,-0.012,-0.017,-0.011,0.007,-0.009,0.012,0
AIMP2 (UniProt Q13155),0,0.013,0.044,0.015,0.044,0.002,0.018,-0.005,0.019,0.028,-0.026,0.022,0.031,-0.131,-0.063,-0.019,-0.008,-0.079,0.018,0.015
ACADS (UniProt P16219),-0.006,0.031,0.004,-0.026,-0.002,-0.041,-0.022,0.004,-0.027,0.018,0.023,0.017,0.006,-0.039,-0.016,-0.02,0.016,0.003,-0.026,-0.026
AKR1C3 (UniProt P42330),-0.033,0.016,-0.028,-0.003,-0.039,0.011,0.247 (active),0.02,-0.035,0.001,0.01,0.023,-0.033,0.091,-0.027,-0.05,-0.034,0.059,0.187,0.044
AIFM2 (UniProt Q9BRQ8),-0.016,-0.075,0.028,0.643 (active),0.275,-0.033,-0.161,-0.04,-0.051,0.024,-0.19,0.091,-0.029,-0.018,-0.004,-0.089,-0.057,0.149,-0.062,0.036
AK2 (UniProt P54819),0.054,-0.022,-0.013,0.027,0.018,-0.018,0.003,-0.018,-0.031,-0.024,0.014,0.062,-0.013,0.029,0.013,-0.009,0.119,-0.008,-0.015,-0.038
AP4B1 (UniProt Q9Y6B7),-0.028,-0.048,-0.044,0,0.034,0.003,-0.027,-0.02,-0.041,-0.041,0.026,0.087,0.028,-0.01,-0.009,0.011,-0.035,0.02,0.042,-0.027
